Laboratory results as given in article PMC4552634, “A New Set of Chemical Starting Points with Plasmodium falciparum Transmission-Blocking Potential for Antimalarial Drug Discovery” (PLoS ONE, 2015).
Out of some 13,000 compounds screened, about 3,200 (25%) showed an effect of 50% or more. Some of the results follow.

System: P. falciparum stage V gametocytes
Parameters: BacTiter-Glo ATP luminescence viability of purified stage V gametocytes in 384-well plates, per cent inhibition versus DMSO
Conditions: 48 h, 5 µM; inhibitor

Row | Compound | % Inhibition [%]
1 | Cc1cc(Nc2ccc(O)cc2)nc2cccc(O)c12 [TCMDC-124414] | -26.97
2 | COc1ccc(NC(=O)C2c3ccccc3C(=O)N(C3CCCC3)C2c2cccs2)c(OC)c1 (stereo not drawn) [TCMDC-125288] | -16.95
3 | O=C(CSc1n[nH]c(-c2ccccc2Br)n1)c1c[nH]c2ccccc12 [TCMDC-123710] | 82.49
4 | Cc1nnc2sc(-c3cccc(NC(=O)c4ccc(N5CCCCC5)c([N+](=O)[O-])c4)c3)nn12 [TCMDC-125211] | 2.608
5 | Cc1ccccc1CNC(=O)Nc1cccc(-c2csc(N=C(N)N)n2)c1 [TCMDC-139553] | 79.76
6 | COC(=O)c1cccc(NC(=O)NC2CCN(c3ccnc(Nc4cc(OC)c(OC)c(OC)c4)n3)C2)c1 (stereo not drawn) [TCMDC-133630] | -28.99
7 | COc1ccc(OC)c(-c2cccc(-c3cccc(NC(=O)c4ccc([N+](=O)[O-])o4)c3)n2)c1 [TCMDC-124799] | 113.4
8 | C=CCN1C(=O)c2[nH]nc(-c3cc(C)c(C)cc3O)c2C1c1cccc(Br)c1 (stereo not drawn) [TCMDC-124621] | 9.594
9 | COc1ccc(-c2ccc(CNCc3ccccc3)cc2)cc1S(=O)(=O)NCCN1CCCC1 [TCMDC-132230] | 103.5
10 | O=C(Nc1ccc2c(c1)CCC2)c1ccc(N2CCN(c3ccncc3)CC2)cc1 [TCMDC-135127] | 32.87
11 | O=C(Nc1ccc(-c2cccc(-c3nc4ccccc4[nH]3)c2)cc1)Nc1ccc(Cl)c(Cl)c1 [TCMDC-133284] | -10.68
12 | COc1ccc(-c2cc(C(=O)N3CCc4ccccc43)c3ccccc3n2)cc1OC [TCMDC-123715] | -27.24
13 | Cc1nc(C(C)Nc2nncc(-c3ccc(Cl)cc3)n2)cs1 (stereo not drawn) [TCMDC-124636] | -29.02
14 | O=C(Cc1ccc(NC(=O)c2ccc(O)c(-c3ccc(Cl)c(Cl)c3)c2)cc1)NCCN1CCOCC1 [TCMDC-140853] | -3.124
15 | Nc1c(Cl)cc(C(O)CNCCCCCOCCCc2ccc(O)c3ncccc23)cc1Cl (stereo not drawn) [TCMDC-132088] | 115.2
16 | Cc1[nH]c2ccccc2c1CC1CCN(CC2CCN(C(=O)/C=C/c3ccc(Cl)c(Cl)c3)CC2)CC1 [TCMDC-140128] | -40.98
17 | CC(=O)N(C)c1cccc(C(=O)Nc2ccc(-c3cccc(-c4nc5c(C)cccc5[nH]4)c3)cc2)c1 [TCMDC-137072] | -29.92
18 | NC(=NC1CC1)c1ccc2nc(CCCCCc3nc4ccc(C(N)=NC5CC5)cc4[nH]3)[nH]c2c1 [TCMDC-137236] | 9.891
19 | CCOC(=O)C1CCN(CCCNC(=O)/C(=C/C=C/c2cc3cc(Cl)c(Cl)cc3[nH]2)OC)CC1 [TCMDC-139356] | -1.751
20 | CSc1cccc(Nc2nc3ccc(S(=O)(=O)NCC(C)C)cc3n2C(C)C(C)C)c1 (stereo not drawn) [TCMDC-136235] | -38.43
21 | CNC(=O)c1cc(F)c(F)cc1Nc1nc(Nc2cccc(CS(C)(=O)=O)c2)ncc1Cl [TCMDC-134060] | -6.741

Row | Compound | % Inhibition [%]
22 | O=C(Nc1ccc(-c2ccccc2)cc1)Nc1cccc(Cn2nc(Cl)c(N3CCCNCC3)cc2=O)c1 [TCMDC-141695] | 3.325
23 | COc1ccc(Cc2nc(N=C(N)Nc3ccccc3)ccc2OC)cc1 [TCMDC-138959] | 88.7
24 | CN(CCON1C(N)=NC(N)=NC1(C)C)c1ccccc1 [TCMDC-131733] | 4.514
25 | O=S(=O)(NCCN1CCCC1)c1ccc(-c2cccc(CNCc3ccsc3)c2)s1 [TCMDC-132274] | 102.4
26 | O=C(C=Cc1cccc(F)c1)NC1CCC(CCN2CCc3ccc(-c4cnccn4)cc3CC2)CC1 (stereo not drawn) [TCMDC-140326] | -57.13
27 | O=C(c1cccc(-c2ccc(-c3nc4cc(C(F)(F)F)ccc4[nH]3)cc2)c1)N1CCCCC1CN1CCC(O)C1 (stereo not drawn) [TCMDC-132345] | -7.323
28 | COc1ccc2nc(Nc3nc4ccncc4[nH]3)sc2c1 [TCMDC-131950] | 20.19
29 | O=c1cc(NCCCNCc2ccc3c(c2)OC(F)(F)O3)[nH]c2ccccc12 [TCMDC-139426] | -44.23
30 | CCCC(CC)n1ccc2c3c(N)nc(N)nc3ccc21 (stereo not drawn) [TCMDC-137948] | 17.27
31 | CCc1cn2c3c(cc(C(=O)N[C@@H](Cc4ccccc4)[C@H](O)CNCc4ccccc4C)cc13)N(C)S(=O)(=O)CC2 [TCMDC-135922] | -22.32
32 | CC(=O)Nc1cccc(-c2cn(-c3ccc(OCc4cccc(F)c4)c(Cl)c3)c3ncncc23)c1 [TCMDC-135093] | -24.36
33 | CC(=O)N(Cc1ccccc1-c1cccc(CNCc2ccc3c(c2)OCO3)c1)C1CCN(Cc2ccccc2)CC1 [TCMDC-140526] | 86.49
34 | C=C[C@H]1CN2CC[C@H]1C[C@H]2[C@H](O)c1ccnc2ccccc12 [TCMDC-123934] | 4.056
35 | COc1cc2c(cc1OCCN1CCC(N3CCCCC3)CC1)N(C(=O)/C=C/c1ccccc1OC(F)(F)F)CC2 [TCMDC-141018] | 57.17
36 | COc1ccc2nccc([C@@H](O)CN3CCC(NCCNc4cccc(F)c4)CC3)c2c1 [TCMDC-140716] | -36.18
37 | COCCOc1ccc(C(F)(F)F)cc1NC(=O)Cc1c(F)cccc1Cl [TCMDC-125025] | -70.46
38 | FC(F)(F)COc1ccc2ccccc2c1CCNCCCCNCCc1c(OCC(F)(F)F)ccc2ccccc12 [TCMDC-137317] | 103.9
39 | CCCc1cc(N2CCC(N(CC)CC)C2)nc(Nc2ccc(OC)cc2)n1 (stereo not drawn) [TCMDC-132388] | -68.85
40 | Cc1cccc(CC(N)=NCCCCCCN=C(N)Cc2cccc(C)c2)c1 [TCMDC-138135] | -14.49
41 | O=C(c1cccc(-c2noc(C(F)(F)F)n2)c1)N1CCN(c2nsc3ccccc23)CC1 [TCMDC-132425] | -18.4
42 | COc1ccc(C2c3ccccc3-c3nc(N)nc(N)c3C2C)cc1 (stereo not drawn) [TCMDC-137992] | 31.51
